Measured values as given in PubChem BioAssay (NCATS).
Results filed as inconclusive are left out. The source made the active and inactive calls. Calls come from the whole dose curve; as a rule, active = well fitted curve in the direction sought with a large enough effect; inconclusive = small, poorly fitted or top-dose-only effect, or effect the other way, or another doubt; inactive = no such curve, though single readings can be large or run the other way. Starred links: 1 amine or outer side, 2 acyl side, 3 side chain; linkers in the order of their positions; H or OH if unused. Positions of bridges follow the written chain, without caps; N, C: chain ends. Non-standard residues stand in square brackets, D forms with d. Residues, ends and D or L forms follow the SMILES beside them. ξ: configuration not given here. *: point of attachment. X3 = C[C@@H](Oc1ccc([C@H](N[*:1])C(=O)[*:2])cc1)[C@]1(/C=C\C(=O)[*:3])CO1; d(aIle) = CC[C@H](C)[C@@H](N)C(=O)O; X2 = CC(C)[C@@H](O)C(C)C(=O)*; ξNMeF = CNC(Cc1ccccc1)C(=O)O; ξT = CC(O)C(N)C(=O)O; ξS = NC(CO)C(=O)O

assay: HPAF-II 24hr Apoptosis Induction qHTS against the NCATS CANVASS Library (AID 1347356); conditions: HPAF-II caspase-3/7 Caspase-Glo luminescence; series mostly up to 46.1 µM
Description: Natural products and their derivatives continue to be wellsprings of nascent therapeutic potential. However, many laboratories have limited resources for biological evaluation, leaving their previously isolated or synthesized compounds largely or completely untested. To address this issue, the Canvass library of natural products was assembled (https://tripod.nih.gov/canvass), in collaboration with academic and industry researchers, for quantitative high-throughput screening (qHTS) across a diverse set of cell-based and biochemical assays. The pure (>85% purity by liquid chromatography/mass spectrometry [LC/MS]) Canvass library of 346 natural products were submitted by 45 academic laboratories and companies around the world. We collected pure natural products to circumvent deconvolution and structure elucidation due to time and resource limitations. The library was formatted into 1536-well plates and evaluated in 50 qHTS (in an 11-pnt concentration series) bioassays with broad scope of disease-relevant mechanisms. The resulting data set from 50 different assays was then systematically analyzed to identify overall trends and specific natural products with interesting biological activities. Reported herein are the results of each individual qHTS and their corresponding assay protocol. The Caspase-Glo (R) (Promega) is a homogeneous, luminescent assay that measures caspase activity. The detection substrate contains tetrapeptide sequence DEVD in an "add-mix-measure" format. The reagent generates a luminescent signal produced by a thermostable luciferase. The luminescence is proportional to the amount of caspase activity in the assay reaction. National Center for Advancing Translational Sciences (NCATS), Rockville, MD National Institute of Health (NIH), Bethesda, Maryland
Cancer Cell Apoptosis Assay 1. In a 1536 well, white solid bottom tissue culture plates (Corning 7494), HPAF-II cancer cells in DMEM + 10% FBS + 1% P/S media were dispensed in each well at a final concentration of 500 cells / well (5uL volume) using the Multidrop Combi (Thermo Fisher Scientific) dispenser. 2. Compounds were pin transferred (~23nL volume) via Wako Pin-tool (Wako Automation, Richmond VA) equipped with a 1536 pin head. The assay plates were treated with compounds in a concentration series with a final concentration range of 0.17 nM to 103 uM. 3. Doxorubicin was used as a control in a 16pnt titration (1mM; 1:2 dilution; 16-points; n = 2; column 3, rows 1 - 32) and was pin transferred via Wako Pin-tool equipped with a 1536 pin head. The final concentration range of doxorubicin is 0.1nM - 4uM. 4. The assay plates were incubated for 24 hours at 37 degrees C/5% CO2/95% Rh. 5. 3uL Caspase-Glo 3/7 (R) (Promega) detection reagent was then added to the assay plates (columns 2 - 48, rows 1 - 32) and incubated at room temperature, covered from light, for 15 min. 6. Luminescence signal was acquired via the ViewLux plate reader (PerkinElmer) using a clear filter, 20 second exposure and 2x binning settings.

Structure (SMILES)	outcome
C1=C2CCCN[C@H]2C2CC1[C@H]1CCCCN1C2 (some centres undefined)	inactive
C/C=C1/CN2C3CC1C1=CCC(=O)N4c5ccccc5[C@@]3(C[C@@H]2C2=C[C@H]3C5CC6N(CC[C@@]67c6ccccc6N(C2=O)[C@@H]37)C/C5=C/C)[C@H]14 (some centres undefined)	inactive
CO[C@H]1C[C@H](O[C@H]2[C@@H](O)C[C@H](O[C@H]3CC[C@]4(C=O)[C@H]5CC[C@]6(C)C(C7=CC(=O)OC7)CC[C@]6(O)[C@@H]5CC[C@]4(O)C3)O[C@@H]2C)O[C@H](C)[C@H]1O[C@H]1C[C@@H](OC)[C@@H](O[C@@H]2O[C@H](CO)[C@@H](O)[C@H](O)[C@H]2O)[C@@H](C)O1 (some centres undefined)	inactive
CC[C@@H]1CN2CCc3c([nH]c4cccc(OC)c34)[C@@H]2C[C@@H]1/C(=C\OC)C(=O)OC	inactive
O[C@H]1C=C[C@@]23CCN(Cc4cc5c(cc42)OCO5)[C@@H]3C1	inactive
CCC(=O)N[C@@H](C[C@H](C)C(Cl)(Cl)Cl)C(=O)N1C(=O)C=C(OC)[C@@H]1C[C@H](C)C(Cl)Cl	inactive
CCCCC1CC[C@H]2CCCC(CCC)N12 (some centres undefined)	inactive
C[C@]12CC(O)C3[C@@H](CCC4C[C@@H](O)CC[C@@]43CO)[C@@]1(O)CC[C@@H]2C1=CC(=O)OC1 (some centres undefined)	inactive
CC(C)CC1C(=O)O[C@H](C(C)C)C(=O)N(C)C(CC(C)C)C(=O)O[C@@H](C(C)C)C(=O)N(C)C(CC(C)C)C(=O)O[C@H](C(C)C)C(=O)N(C)C(CC(C)C)C(=O)O[C@@H](C(C)C)C(=O)N1C (some centres undefined)	inactive
c1ccc2nc3c(cc2c1)[nH]c1ccccc13	inactive
C=CC(C)(C)[C@@]12C[C@H]3C(=O)N/C(=C\c4cnc[nH]4)C(=O)N3[C@@H]1Nc1ccccc12	inactive
C/C(=C\[C@H](C)C(=O)C[C@H](O)CC1CC(=O)NC(=O)C1)[C@@H]1OC(=O)/C=C/CC/C=C/C=C/[C@@H]1C	inactive
C=C[C@H]1CN2CCc3c([nH]c4cccc(OC)c34)[C@@H]2C[C@@H]1/C(=C\OC)C(=O)OC	inactive
CCCC[C@@H]1CC[C@H]2CCCC(CCCO)N12 (some centres undefined)	inactive
C=C[C@]12C=CCN3CC[C@@]4(c5ccccc5NC(=O)[C@@H]4C1)[C@@H]32	inactive
CCCC[C@@H](C)/C=C1/CN2CCC[C@H]2[C@@](C)(O)[C@@H]1O	inactive
C/C=C1/CN2CC[C@@]34c5ccccc5N(C)[C@@H]3[C@@H]2C[C@@H]1[C@H]4C(=O)OC	inactive

Structure (SMILES)	outcome
CC[C@H](C)[C@H]1NC(=O)[C@@H](NC(=O)C(C)[C@H](O)C(C)C)[C@@H](C)OC(=O)C2COC(=O)CNC(=O)/C=C\[C@]3(CO3)[C@@H](C)Oc3ccc(cc3)[C@H](NC1=O)C(=O)N(C)C(Cc1ccccc1)C(=O)NC(C(C)O)C(=O)N2 (some centres undefined) (X2-T[d(aIle)][X3][ξNMeF][ξT][ξS]; ester 1-C; linker 3-6 via G)	inactive
CO[C@H]1[C@H](O[C@H]2CC[C@]3(C=O)[C@H]4CC[C@]5(C)[C@@H](C6=CC(=O)OC6)CC[C@]5(O)[C@@H]4CC[C@]3(O)C2)O[C@H](C)[C@H](O)[C@@H]1OC	inactive
C/C=C1/CN2CC[C@]34C(=C(C(=O)OC)[C@H]1C[C@H]23)Nc1ccccc14	inactive
CC[C@@H]1CN2CCC3(Nc4cccc(OC)c4C3=O)[C@@H]2C[C@@H]1/C(=C\OC)C(=O)OC (some centres undefined)	inactive
CO[C@@H](/C=C/CC/C=C/C(=O)O)[C@@H](O)[C@H](C)/C=C(\C)[C@H](O)[C@H](C)C(=O)CCCC1CC(=O)NC(=O)C1	inactive
COC1C(O)C(C)OC(OC2C(Oc3cccc4c(O)c5c(=O)oc6ccc(C)c7c(=O)oc(c34)c5c67)OC(C)C(O)C2O)C1O (centres undefined)	inactive
CO[C@H]([C@@H](C)[C@H]1O[C@]1(C)C[C@H](C)/C=C/C=C(\C)[C@H]1O[C@@H](CC(=O)O)CC[C@@H]1C)[C@@H](C)O	inactive
CC[C@H]1CN2CCc3c([nH]c4cccc(OC)c34)[C@@H]2C[C@@H]1/C(=C\OC)C(=O)OC	inactive
COC1=C(C2=C(OC)C(=O)c3cc4c(c(O)c3C2=O)C(=O)O[C@H](C)C4)C(=O)c2c(cc3c(c2O)C(=O)O[C@H](C)C3)C1=O	inactive
CO[C@@]12c3c(C)cc(O)c4c(=O)occ(c34)C(=O)[C@@H]1[C@]13COC(=O)c4c(O)cc(C)c(c41)C(=O)[C@H]2[C@@H]3OC(C)=O	inactive
C[N+](C)(C)CCc1c[nH]c2ccccc12	inactive
C/C=C(\C)C(=O)O[C@@H]1[C@@H](O)[C@@H]2O[C@H]3[C@H](O[C@@H](CCCCC)CCCCCCC(=O)CCC(=O)OC[C@@H](O2)[C@H]1OC(=O)/C=C/c1ccccc1)O[C@H](C)[C@H](OC(C)=O)[C@@H]3O	inactive
C[C@]12CC(O)C3[C@@H](CC[C@@H]4C[C@@H](O)CC[C@]34CO)[C@@]1(O)CC[C@@H]2C1=CC(=O)OC1 (some centres undefined)	inactive
C/C=C/[C@@H]1[C@H]2C[C@@H](C)CC[C@@H]2C(C)=C[C@H]1C(=O)c1c(O)c(-c2ccc(O)cc2)c[nH]c1=O	inactive
C=CC(C)(C)[C@@]12C[C@H]3C(=O)N/C(=C/c4cnc[nH]4)C(=O)N3[C@@H]1Nc1ccccc12	inactive
C[C@]12CCC3[C@@H](CC[C@@H]4C[C@@H](O)CC[C@]34CO)[C@@]1(O)CC[C@@H]2C1=CC(=O)OC1 (some centres undefined)	inactive
CC[C@]12C=CCN3CC[C@]4(C(=C(C(=O)OC)C1)Nc1ccccc14)[C@@H]32	inactive
